In publication PMC11062922 (Nature Chemical Biology, 2023) one finds potency estimated from few doses data, which are given here for five molecules.

Read-outs that look alike come from different tables or passages of the source.

What all share (set-up): species or system human, MV4-11 + K-562 + COLO205 + SK-N-BE2 + OVCAR-8
For one assay, the system named is CDC42BPB. Conditions: read-out: apparent Kd, compound concentrations: 100 nM and 1000 nM (sheet 'Samples'), n = 1.
A further assay deals with PRKX. The following applies: read-out: apparent Kd; compound concentrations: 100 nM and 1000 nM (sheet 'Samples'), CATDS: 0.17762279557226701; n = 1.
The subject of a further assay is ROCK1. The following applies: read-out: apparent Kd, compound concentrations: 100 nM and 1000 nM (sheet 'Samples'), n = 1.
The next assay relates to ROCK2. The following applies: read-out: apparent Kd, compound concentrations: 100 nM and 1000 nM (sheet 'Samples'), n = 1.
The subject of another assay is CDC42BPG. Conditions: read-out: apparent Kd, compound concentrations: 100 nM and 1000 nM (sheet 'Samples'), n = 1.
Another assay deals with FLT4. The following applies: read-out: apparent Kd; compound concentrations: 100 nM and 1000 nM (sheet 'Samples'), CATDS: 0.57222186491760196; n = 1.
For another assay, the system named is PLK1. Conditions: read-out: apparent Kd; compound concentrations: 100 nM and 1000 nM (sheet 'Samples'), CATDS: 0.18184890704530299; n = 1.
The next assay concerns RIPK2. The following applies: read-out: apparent Kd; compound concentrations: 100 nM and 1000 nM (sheet 'Samples'), CATDS: 0.227728306624736; n = 1.
The subject of the next assay is CDC42. Conditions: read-out: apparent Kd; compound concentrations: 100 nM and 1000 nM (sheet 'Samples'), CATDS: 1; n = 1.
The test system of another assay is CDC42BPA. Conditions: read-out: apparent Kd; compound concentrations: 100 nM and 1000 nM (sheet 'Samples'), CATDS: 5.2351316008414299E-2; n = 1.
In the next assay the test system is CIT. The following applies: read-out: apparent Kd; compound concentrations: 100 nM and 1000 nM (sheet 'Samples'), CATDS: 4.1257824798939802E-2; n = 1.
Another assay relates to GSK3A. The following applies: read-out: apparent Kd; compound concentrations: 100 nM and 1000 nM (sheet 'Samples'), CATDS: 6.6590939053141299E-2; n = 1.
Another assay concerns GSK3B. Conditions: read-out: apparent Kd; compound concentrations: 100 nM and 1000 nM (sheet 'Samples'), CATDS: 5.7473079866645002E-2; n = 1.
The subject of another assay is LATS1. The following applies: read-out: apparent Kd; compound concentrations: 100 nM and 1000 nM (sheet 'Samples'), CATDS: 9.7617752181751005E-2; n = 1.
The test system of a further assay is MELK. Conditions: read-out: apparent Kd; compound concentrations: 100 nM and 1000 nM (sheet 'Samples'), CATDS: 3.9798752380349897E-2; n = 1.
In another assay the test system is PIM2. The following applies: read-out: apparent Kd; compound concentrations: 100 nM and 1000 nM (sheet 'Samples'), CATDS: 3.9305369436655899E-2; n = 1.
Another assay relates to PKN1. Conditions: read-out: apparent Kd; compound concentrations: 100 nM and 1000 nM (sheet 'Samples'), CATDS: 5.10787631229489E-2; n = 1.
Another assay has as its system PKN2. The following applies: read-out: apparent Kd; compound concentrations: 100 nM and 1000 nM (sheet 'Samples'), CATDS: 0.10529576550344701; n = 1.
In a further assay the test system is PKN3. The following applies: read-out: apparent Kd; compound concentrations: 100 nM and 1000 nM (sheet 'Samples'), CATDS: 7.5123616152450098E-2; n = 1.
The subject of another assay is PRKCD. Conditions: read-out: apparent Kd; compound concentrations: 100 nM and 1000 nM (sheet 'Samples'), CATDS: 4.7600533204707897E-2; n = 1.
A further assay relates to PRKCI. The following applies: read-out: apparent Kd; compound concentrations: 100 nM and 1000 nM (sheet 'Samples'), CATDS: 3.9274053765020099E-2; n = 1.
The next assay relates to RPS6KB1. The following applies: read-out: apparent Kd; compound concentrations: 100 nM and 1000 nM (sheet 'Samples'), CATDS: 4.4674945957763799E-2; n = 1.
Another assay deals with GAK. Conditions: read-out: apparent Kd; compound concentrations: 100 nM and 1000 nM (sheet 'Samples'), CATDS: 0.13668141663723599; n = 1.
Another assay deals with MAPK10. Conditions: read-out: apparent Kd; compound concentrations: 100 nM and 1000 nM (sheet 'Samples'), CATDS: 0.12548752602980501; n = 1.
The subject of a further assay is MAPK14. Conditions: read-out: apparent Kd; compound concentrations: 100 nM and 1000 nM (sheet 'Samples'), CATDS: 0.192952593667473; n = 1.
A further assay concerns MAPK9. Conditions: read-out: apparent Kd; compound concentrations: 100 nM and 1000 nM (sheet 'Samples'), CATDS: 0.107953199944472; n = 1.
The subject of the next assay is MAPKAPK2. The following applies: read-out: apparent Kd; compound concentrations: 100 nM and 1000 nM (sheet 'Samples'), CATDS: 0.17502946768032501; n = 1.
Another assay concerns NQO1. The following applies: read-out: apparent Kd; compound concentrations: 100 nM and 1000 nM (sheet 'Samples'), CATDS: 8.60735929712554E-2; n = 1.
In another assay the test system is TNIK. Conditions: read-out: apparent Kd; compound concentrations: 100 nM and 1000 nM (sheet 'Samples'), CATDS: 0.13491621958450101; n = 1.

For the molecule `CC1=C(C(=O)Nc2cc(Cl)c3[nH]ncc3c2)C(c2ccc(C(F)(F)F)cc2)CC(=O)N1` (stereo not shown) [GSK466317A], the potency estimated from few doses in the assay on CDC42BPB (CATDS: 0.18288519935085101) is 1940 nM; in the assay on PRKX, 2180 nM; with ROCK1 (CATDS: 0.39431900573288498), 277 nM; in the assay on ROCK2 (CATDS: 0.422625118244225), 246 nM.

For `COc1cc2nccc(Nc3ccc(OCc4ccc(NC(C)=O)cc4)cc3)c2cc1OC.Cl` [GW440135A], the potency estimated from few doses in the assay with CDC42BPG (CATDS: 0.22924434609497199) is 1070 nM; with FLT4, 185 nM; in the assay with PLK1 it was 2130 nM; in the assay with RIPK2, 1090 nM.

Consider `COC(=O)c1cccc(NC(=O)NCCNc2ccnc(Nc3ccc(F)cc3)n2)c1` [GSK1379883A], for which, in the assay with CDC42, the potency estimated from few doses is 1560 nM.

As to `NCc1ccc(-n2c(-c3nonc3N)nc3cnccc32)cc1` [SB-750140], the potency estimated from few doses is 660 nM in the assay on CDC42BPA; 173 nM in the assay on CDC42BPB (CATDS: 8.8336954775193793E-2); 1420 nM in the assay on CDC42BPG (CATDS: 4.2033135949813498E-2); 1530 nM with CIT; 339 nM in the assay with GSK3A; 502 nM with GSK3B. Besides, the potency estimated from few doses in the assay on LATS1 was 139 nM; in the assay on MELK, 1800 nM; in the assay with PIM2 it was 1910 nM; with PKN1 it was 712 nM; with PKN2, 118 nM; in the assay with PKN3 it was 252 nM. In addition, the potency estimated from few doses in the assay on PRKCD is 895 nM; in the assay on PRKCI, 1910 nM; in the assay with ROCK1 (CATDS: 0.30602984254096799), 16.3 nM; in the assay on ROCK2 (CATDS: 0.35552561268284599) it was 12.9 nM; in the assay with RPS6KB1, 1120 nM.

`N#Cc1ccc2c(-c3ccnc(NC4CC4)n3)c(-c3ccc(F)cc3)nn2c1` [GW561436X]: the potency estimated from few doses with CDC42BPG (CATDS: 0.104980182660456) is 1180 nM; in the assay on GAK, 650 nM; in the assay with MAPK10, 775 nM; with MAPK14, 356 nM; in the assay with MAPK9, 1100 nM; in the assay on MAPKAPK2, 417 nM. The potency estimated from few doses in the assay on NQO1 is 2220 nM; in the assay on TNIK, 667 nM.
